According to PubChem BioAssay AID463095 (Sanford-Burnham Center for Chemical Genomics, 2010):
The list shows a part of the results. Calls of active or inactive are those of the source.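 Rule for the calls: active = proliferation increase above 40% at any of the four tested concentrations; inactive = the rest.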

Assay: inducers of beta-cell proliferation in MIN6, confirmation, MIN6 cells, mouse (AID 463095)
Conditions: ATPlite luminescence, 48 h, cells kept in 0.2% serum, scaled between 0.2% and 10% serum; series mostly up to 50 µM; proliferation increase: at the top concentration

Proliferation increase, inactive:
COc1ccccc1N=Cc1c(O)c2ccccc2oc1=O -3.9%, COCCNc1nc(-c2ccccc2)nc2c1oc1ccccc12 -6.4%, CN(Cc1ccc(F)cc1Cl)S(=O)(=O)c1cccs1 -6.4%, CCCNC(=O)CCn1nc(-c2ccccc2)c2ccccc2c1=O 5.5%, O=C(CSc1nc2ccccc2[nH]1)N/N=C/C=C\c1ccccc1[N+](=O)[O-] -6.1%, Cc1ccc(S(=O)(=O)N2CCCCC2)cc1C(=O)N1CCN(CCO)CC1 2.7%, C/C(=N\NC(=O)c1ccccc1C)c1ccc(N2CCOCC2)cc1 -1.7%, Cc1ccc(C(=O)Nc2ccc(NC(=O)c3cccs3)cc2)c(C)c1 -3.4%, S=C(Nc1cccc(Cl)c1)Nc1ccc2cn[nH]c2c1 -0.1%, CCn1c(=O)c([N+](=O)[O-])c(NCc2ccc3c(c2)OCO3)c2ccccc21 -0.2%, Cc1nn(C(C)C(=O)NCCC2=CCCCC2)c(=O)c2nn(-c3ccccc3)c(C)c12 (stereo unspecified) -5.8%, O=C(NNC(=S)NCc1ccccc1)c1ccc(OC(F)F)cc1 -6%, N#Cc1cccc(CN2CCC(=O)N([C@H](CO)c3ccccc3)CC2)c1 1%, COc1ccc(-c2nnn(Cc3nc(N)nc(N4CCCCC4)n3)n2)cc1 -6.3%, CC(=O)c1cnc(-c2ccccc2)s1 -0.6%, COc1cc2c(cc1OC)C(C(=O)NCc1ccco1)C1c3ccccc3CCN1C2=O (stereo unspecified) 4.1%, CCOC(=O)Nc1sc(C(=O)N(C)C)c(C)c1C(=O)OCC 1.6%, CC(=O)OC(C(=O)NC1CCCCC1)c1ccccc1 (stereo unspecified) -0.2%, Cc1cc(NC(=O)CSc2nc3ccccc3n2CC(C)C)no1 -5.9%, OC1CN=C2Sc3ccccc3N2C1 (stereo unspecified) -3.5%, Cc1ccccc1CNC(=O)CCC(=O)N1Cc2ccccc2Oc2ncccc21 1.4%
